In paper PMC11006913 one finds binding signal data, which are given here for 32 sequences.

Assay [1] concerns the target NKX3-2 (Homo sapiens, UniProt P78367 192-278, P234S). The assay can be described thus: PBM; 200 nM protein, PBS. The conditions noted are these: dsDNA, one strand shown.
Assay [2] deals with NKX3-2 (Homo sapiens, UniProt P78367 192-278). Put plainly: PBM; 200 nM protein, PBS. The conditions noted are these: dsDNA, one strand shown.
NKX3-2 (Homo sapiens, UniProt P78367 192-278), sequence (P78367 192-278): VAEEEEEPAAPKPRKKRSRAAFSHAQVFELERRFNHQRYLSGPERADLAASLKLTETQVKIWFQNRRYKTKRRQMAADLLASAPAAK

NKX3-2 (Homo sapiens, UniProt P78367 192-278, P234S), sequence (P78367 192-278 P234S): as the sequence (P78367 192-278) above, with P43S counted along it

On to GAAGTGGC, for which the binding signal in assay [1] was 12.7 upbm affinity estimate (log intensity, higher = more binding, comparable within an allelic series); in assay [2], 12.8 upbm affinity estimate (log intensity, higher = more binding, comparable within an allelic series).

ACCAACGC: the binding signal in assay [1] is 10.7 upbm affinity estimate (log intensity, higher = more binding, comparable within an allelic series); in assay [2], 10.7 upbm affinity estimate (log intensity, higher = more binding, comparable within an allelic series).

As to CATCACTA, the binding signal in assay [1] was 11.5 upbm affinity estimate (log intensity, higher = more binding, comparable within an allelic series); in assay [2], 11.5 upbm affinity estimate (log intensity, higher = more binding, comparable within an allelic series).

As for CGCGGCCG, the binding signal is 10.2 upbm affinity estimate (log intensity, higher = more binding, comparable within an allelic series) in assay [1] and 10.2 upbm affinity estimate (log intensity, higher = more binding, comparable within an allelic series) in assay [2].

In the case of CGGGTCGA, the binding signal in assay [1] was 10.6 upbm affinity estimate (log intensity, higher = more binding, comparable within an allelic series); in assay [2] it was 10.6 upbm affinity estimate (log intensity, higher = more binding, comparable within an allelic series).

Turning to AAGTATAC, the binding signal was 11.6 upbm affinity estimate (log intensity, higher = more binding, comparable within an allelic series) in assay [1] and 11.7 upbm affinity estimate (log intensity, higher = more binding, comparable within an allelic series) in assay [2].

Consider GAAGTGCC, for which the binding signal in assay [1] is 12.8 upbm affinity estimate (log intensity, higher = more binding, comparable within an allelic series); in assay [2], 12.9 upbm affinity estimate (log intensity, higher = more binding, comparable within an allelic series).

As to AGAGAGGA, the binding signal was 11.5 upbm affinity estimate (log intensity, higher = more binding, comparable within an allelic series) in assay [1] and 11.6 upbm affinity estimate (log intensity, higher = more binding, comparable within an allelic series) in assay [2].

For the sequence AAGCCGCC, the binding signal in assay [1] is 10.7 upbm affinity estimate (log intensity, higher = more binding, comparable within an allelic series); in assay [2], 10.7 upbm affinity estimate (log intensity, higher = more binding, comparable within an allelic series).

Consider GGCGCGCA, for which the binding signal in assay [1] is 10.6 upbm affinity estimate (log intensity, higher = more binding, comparable within an allelic series); in assay [2] it was 10.6 upbm affinity estimate (log intensity, higher = more binding, comparable within an allelic series).

Consider GTCACTTA, for which the binding signal was 12.5 upbm affinity estimate (log intensity, higher = more binding, comparable within an allelic series) in assay [1] and 12.6 upbm affinity estimate (log intensity, higher = more binding, comparable within an allelic series) in assay [2].

Consider GAGTAGAC, for which the binding signal in assay [1] was 11.6 upbm affinity estimate (log intensity, higher = more binding, comparable within an allelic series); in assay [2] it was 11.6 upbm affinity estimate (log intensity, higher = more binding, comparable within an allelic series).

Take GACGAACC: the binding signal in assay [1] was 10.6 upbm affinity estimate (log intensity, higher = more binding, comparable within an allelic series); in assay [2] it was 10.5 upbm affinity estimate (log intensity, higher = more binding, comparable within an allelic series).

For CAAGGGTC, the binding signal in assay [1] is 11.7 upbm affinity estimate (log intensity, higher = more binding, comparable within an allelic series); in assay [2], 11.8 upbm affinity estimate (log intensity, higher = more binding, comparable within an allelic series).

For AGAAGTGG, the binding signal is 12.5 upbm affinity estimate (log intensity, higher = more binding, comparable within an allelic series) in assay [1] and 12.7 upbm affinity estimate (log intensity, higher = more binding, comparable within an allelic series) in assay [2].

As to TCTGGGCA, the binding signal in assay [1] was 10.6 upbm affinity estimate (log intensity, higher = more binding, comparable within an allelic series); in assay [2], 10.6 upbm affinity estimate (log intensity, higher = more binding, comparable within an allelic series).

As for GGTCAAAC, the binding signal in assay [1] is 10.5 upbm affinity estimate (log intensity, higher = more binding, comparable within an allelic series); in assay [2] it was 10.5 upbm affinity estimate (log intensity, higher = more binding, comparable within an allelic series).

Turning to ACCAGGCT, the binding signal in assay [1] was 10.6 upbm affinity estimate (log intensity, higher = more binding, comparable within an allelic series); in assay [2], 10.6 upbm affinity estimate (log intensity, higher = more binding, comparable within an allelic series).

As to CCGAGTAC, the binding signal is 11.5 upbm affinity estimate (log intensity, higher = more binding, comparable within an allelic series) in assay [1] and 11.6 upbm affinity estimate (log intensity, higher = more binding, comparable within an allelic series) in assay [2].

For the sequence CCACTTCC, the binding signal was 12.6 upbm affinity estimate (log intensity, higher = more binding, comparable within an allelic series) in assay [1] and 12.7 upbm affinity estimate (log intensity, higher = more binding, comparable within an allelic series) in assay [2].

With CCTGCCCG, the binding signal was 10.7 upbm affinity estimate (log intensity, higher = more binding, comparable within an allelic series) in assay [1] and 10.7 upbm affinity estimate (log intensity, higher = more binding, comparable within an allelic series) in assay [2].

Regarding GGACCCGA, the binding signal was 10.6 upbm affinity estimate (log intensity, higher = more binding, comparable within an allelic series) in assay [1] and 10.6 upbm affinity estimate (log intensity, higher = more binding, comparable within an allelic series) in assay [2].

For the sequence CACTTACG, the binding signal in assay [1] was 12.7 upbm affinity estimate (log intensity, higher = more binding, comparable within an allelic series); in assay [2], 12.8 upbm affinity estimate (log intensity, higher = more binding, comparable within an allelic series).

Regarding CACGGGCA, the binding signal in assay [1] is 10.5 upbm affinity estimate (log intensity, higher = more binding, comparable within an allelic series); in assay [2], 10.6 upbm affinity estimate (log intensity, higher = more binding, comparable within an allelic series).

In the case of AAGGGCCT, the binding signal in assay [1] is 11.9 upbm affinity estimate (log intensity, higher = more binding, comparable within an allelic series); in assay [2], 12 upbm affinity estimate (log intensity, higher = more binding, comparable within an allelic series).

As for AAGAGTGG, the binding signal in assay [1] was 12.5 upbm affinity estimate (log intensity, higher = more binding, comparable within an allelic series); in assay [2] it was 12.7 upbm affinity estimate (log intensity, higher = more binding, comparable within an allelic series).

For the sequence ACCAAGAG, the binding signal in assay [1] is 11.7 upbm affinity estimate (log intensity, higher = more binding, comparable within an allelic series); in assay [2] it was 11.8 upbm affinity estimate (log intensity, higher = more binding, comparable within an allelic series).

Regarding CTGCATCC, the binding signal was 10.6 upbm affinity estimate (log intensity, higher = more binding, comparable within an allelic series) in assay [1] and 10.7 upbm affinity estimate (log intensity, higher = more binding, comparable within an allelic series) in assay [2].

Turning to GAGACCGC, the binding signal in assay [1] was 10.7 upbm affinity estimate (log intensity, higher = more binding, comparable within an allelic series); in assay [2] it was 10.7 upbm affinity estimate (log intensity, higher = more binding, comparable within an allelic series).

Turning to CGACCTAG, the binding signal is 10.6 upbm affinity estimate (log intensity, higher = more binding, comparable within an allelic series) in assay [1] and 10.6 upbm affinity estimate (log intensity, higher = more binding, comparable within an allelic series) in assay [2].

On to CCTGGCCG, for which the binding signal was 10.5 upbm affinity estimate (log intensity, higher = more binding, comparable within an allelic series) in assay [1] and 10.5 upbm affinity estimate (log intensity, higher = more binding, comparable within an allelic series) in assay [2].

For CTAAAGGC, the binding signal in assay [1] is 10.5 upbm affinity estimate (log intensity, higher = more binding, comparable within an allelic series); in assay [2] it was 10.6 upbm affinity estimate (log intensity, higher = more binding, comparable within an allelic series).
